Screening data: PubChem, Center for Chemical Genomics, University of Michigan
Dicer inh – human Dicer pre-microRNA cleavage inhibition. z-score at 25 µM. Q9UPY3. cat-ELCCA pre-miR-21 Dicer processing, chemiluminescence; active compounds read high. actives 6% (n = 47,000); in the data active means z-score above about 3, passing the limit was not always enough;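 further: higher signal means more uncleaved substrate so more Dicer inhibition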
Of the large screens only hits and unclear results are named; the others gave an inactive call. Many of the other results were omitted from the sample, so hits are more common in it than they were.

CCN(CC)CCn1c(NCc2cc(OC)ccc2OC)nc2ccccc21	none
Cc1sc(NC2=NS(=O)(=O)c3ccccc32)nc1-c1ccccc1	none
CC12CN3CC(C)(CN(C1)C3c1ccc(O)cc1)C2O (stereo not drawn)	none
CCOC(=O)c1oc2ccc(Br)cc2c1NC(C)=O	none
COc1ccc(C2Nc3ccc(Br)cc3C(c3ccccc3)N2CC(=O)O)cc1 (stereo not drawn)	none
Cc1ccc(-c2nnc(SCC(=O)OC(C)C)o2)cc1	none
COc1ccc(CN2CCN(Cc3cc(OC)ccc3O)CC2)cc1	none
CCOC(=O)c1ccc2nc(C(F)(F)F)cc(NC3CCN(Cc4ccccc4)CC3)c2c1	none
O=C(O)c1c(F)cccc1I	none
FC(F)(F)c1ccc2cccc(C(F)(F)F)c2n1	none
O=[N+]([O-])c1cccnc1Oc1ccc(OCc2ccccc2)cc1	none
Cn1c(SCC#N)nnc1-c1ccc(C(C)(C)C)cc1	none
NC(=O)NC(=O)Nc1ccccc1Cl	Dicer inh 6
O=C(NCc1ccc2c(c1)CCO2)c1csc2ccccc12	none
O=[N+]([O-])c1ccc2c(c1)S(=O)(=O)CC2SCc1ccccc1 (stereo not drawn)	none
CCOC(=O)c1c(NC(=O)c2cc3ccccc3c(=O)o2)sc(C)c1C	none
COc1ccc(Br)cc1C1Nc2c(C)cccc2-c2cc(C)nn21 (stereo not drawn)	none
CCOc1ccc(OCC)c2sc(C)nc12	Dicer inh 3.2
Cc1cc(C)c2nc(NC3=NC(c4ccccc4)CC(=O)N3)nc(C)c2c1 (stereo not drawn)	Dicer inh 3.5
CCOC(=O)c1sc2ccc(NC(C)=O)cc2c1C	none
CCOc1ccc(C(c2c[nH]c3ccccc23)c2c[nH]c3ccccc23)cc1	Dicer inh 3.4
COc1ccccc1C(O)c1cnc(C(C)C)n1C (stereo not drawn)	none
FC(F)(F)c1cc(-c2cccnc2)nc2c(-c3ccc(Cl)cc3)cnn12	none
Cc1ccc(-c2cc3ccccc3[nH]2)cc1	Dicer inh 16
Cc1ccc(S(=O)(=O)NNC(=O)c2[nH]c3ccc([N+](=O)[O-])cc3c2-c2ccccc2)cc1	Dicer inh 6.7
Cc1cc(C)cc(NC(=O)C2Sc3nnc(C)n3NC2c2ccc(Cl)cc2)c1 (stereo not drawn)	none
O=C(Oc1cccnc1)C1c2ccccc2Oc2ccccc21	none
Cc1cccc(OCC(O)Cn2cnc3ccccc32)c1 (stereo not drawn)	Dicer inh 3.73
COC(=O)Nc1cc(C)nc2ccccc12	none
CCCc1cc(C(=O)Nc2ccc(N(CC)CC)cc2)nn1-c1ccccc1	Dicer inh 4.4
COc1ccc(S(=O)(=O)N2CC=C(c3ccccc3)CC2)c(OC)c1	none
O=C(O)COc1ccc2oc3c(c2c1)CCCC3	none
Cc1nc2c(cnn2-c2ccccc2)c(=O)n1/N=C/c1ccccc1	none
Cn1c(N)c(C(=O)N/N=C/c2ccccc2)sc1=S	none
O=c1[nH]c(=O)n(CCO)c2nonc12	none
CCCc1cnc(N2CCN(S(=O)(=O)c3sc4ccc(Cl)cc4c3C)CC2)nc1	none
O=C(COc1ccc2oc3c(c2c1)CCCC3)Nc1cccc(Br)c1	none
CC1(C)CC(=O)C2=C(C1)NC1=C(C(=O)c3ccccc31)C2c1cccc(O)c1 (stereo not drawn)	none
Cn1c(CNc2nc3ccccc3n2CCN2CCCCC2)nc2ccccc21	none
N#Cc1c(-c2ccc(F)cc2)c2c([nH]c1=O)-c1ccccc1SC2	Dicer inh 3.5
Cc1ccc(C2CC(C(F)(F)F)n3ncc(C(=O)N4CCCCC4)c3N2)cc1 (stereo not drawn)	Dicer inh 3.01
Cc1ccc(C)n1-c1cc(C(=O)O)cc(C(=O)O)c1	Dicer inh 11
CSc1sc(C(=O)O)c(N)c1S(=O)(=O)C(C)C	none
Cc1cc(C)n(-c2ccccc2O)n1	none
Cn1c(=O)c2c(nc(Cl)n2Cc2ccccc2)n(C)c1=O	none
c1cc(-c2nc3cc4sc(-c5ccn[nH]5)nc4cc3s2)[nH]n1	Dicer inh 3.18
C=CCSc1nc(-c2ccccc2)c(-c2ccccc2)[nH]1	none
CCc1cc(C)cc(OCC(O)Cn2c[n+](C)c3ccccc32)c1 (stereo not drawn)	none
COC(=O)C1=C(Nc2ccc(OC(=O)c3ccccc3Cl)cc2)CSC1	none
O=C(/C=C/Nc1ccc(Cl)cc1Cl)c1ccc(Br)cc1	none
CCc1ccccc1NC(=S)NNS(=O)(=O)c1ccc(C)cc1	none
C#CCOc1ccc(C2C3=C(CC(C)(C)CC3=O)NC3=C2C(=O)CC(C)(C)C3)cc1	none
O=C(O)C(=O)CCc1cccs1	none
CC(C)(C)c1cc2nc(C(F)(F)F)cc(NNC(=O)c3ccc(Cl)cc3)n2n1	Dicer inh 5.2
Cc1ccc(NC2=NC(c3ccccc3)n3c(nc(C)cc3=O)N2)c(C)c1 (stereo not drawn)	none
CCO/C=N\C1=C(C#N)C(c2ccc(OC)cc2)c2ccc3ccccc3c2O1 (stereo not drawn)	none
CC(=O)OC[C@H](OC(C)=O)[C@H](OC(C)=O)[C@@H](O)[C@H]1SC[C@@H](C(=O)N(C)C)N1C(C)=O	none
Fc1ccc(Cn2c(-c3cncs3)nc3ccccc32)cc1	none
O=S(=O)(c1cccc(C(F)(F)F)c1)n1cccc1	none
CN1C(=O)c2cccc3cc([N+](=O)[O-])cc(c23)C1=O	none
COc1cccc(C=Nc2ccc(S(=O)(=O)/N=C(N)/N=C/c3cccc(OC)c3O)cc2)c1O	none
Cc1[nH]c2ccccc2c1C1(O)C(=O)N(Cc2ccc3c(c2)OCO3)c2ccccc21 (stereo not drawn)	Dicer inh 3.9
CC(=O)N(C(C)=O)c1cc(C)c(C#N)c2nc3ccccc3n12	none
COc1ccc2c(c1)C(C)CC(C)(C)N2C(=O)CSc1ncn[nH]1 (stereo not drawn)	none
Cc1ccc(S(=O)(=O)CCN2C(=O)CSC2=O)cc1	none
Cc1cc(C)c(S(=O)(=O)N2CCN(Cc3ccc4c(c3)OCO4)CC2)c(C)c1	none
Cc1ccc(C(=O)O)c2c1N[C@H](c1cccc(Cl)c1)C1CC=CC21 (stereo partly drawn)	none
COc1ccccc1N1C(=O)C2CCCCC2C1=O (stereo not drawn)	none
CCN1C(=O)C2(/C(=C(/O)c3ccccc3)C(=O)C(=O)N2CCCN(C)C)c2ccccc21 (stereo not drawn)	Dicer inh 3.6
CC(C)(C)c1cc(NC(=O)Nc2ccc(Cl)cc2Cl)no1	none
CCc1cc(C(=O)c2ccc(OC)cc2)c(NC(=O)Nc2ccc(F)cc2)s1	none
O=C(NC1CCCCC1)c1cnn2c1NC(c1ccc(Br)cc1)CC2C(F)(F)F (stereo not drawn)	Dicer inh 5.56
N#C/C(=N\Nc1ccc(F)cc1)C(=O)NCC1CCCO1 (stereo not drawn)	Dicer inh 3.77
CC(C)n1cc(/C(N)=N/OC(=O)c2ccccc2Cl)c(=O)n(Cc2ccccc2)c1=O	none
COc1cc(C)ccc1S(=O)(=O)n1cnc2cc(C)c(C)cc21	none
CCOC(=O)c1cnc(Sc2ccc(F)c(Cl)c2)nc1C(F)(F)F	none
COC(=O)CN(C#N)c1nc(C)cc(OC)n1	none
COc1cc(C(C)=O)ccc1CN1CCOCC1	none
C=CCOc1ccc(C2/C(=C(\O)c3ccc(OC)cc3)C(=O)C(=O)N2c2nnc(C)s2)cc1 (stereo not drawn)	none
